Mot1-301 SUMO – inhibitors of SUMOylation pathway: yeast Mot1-301 growth rescue; actives 1% (n = 320,000); growth rescue, % at 18.8 µM; S. cerevisiae Mot1-301 growth rescue, ATP luminescence, 38.5C; percent above DMSO median, 100 means doubled;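 active = every valid replicate shows activation above 250% relative to neutral control wells; inactive = the rest, any valid replicate at or below 250%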
SKN-1 inh – C. elegans SKN-1 inhibition. inhibition, % at 21.8 µM. C. elegans VP596 Pgst-4::GFP/RFP ratio, acrylamide-induced, 24 h. actives 0.49% (n = 360,000). AID 624304;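 active = interference check ratio from 0.5 to 1.5 plus GFP to RFP signal ratio inhibition reaching or exceeding a fixed threshold, cut at about 30% in these data, passing the limit was not always enough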
Efflux pump mplx – inhibitors of Candida antifungal efflux pumps expressed in yeast. S. cerevisiae Candida pump triplex, Nile Red efflux. inhibition, % at 10 µM. actives 0.44% (n = 330,000). AID 485275;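 active = plate passing quality check with inhibition over a set limit, or well fluorescence over plate mean plus 4 SD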;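 note: Nile Red retained in pooled yeast measured as flow cytometry median fluorescence; higher means more Nile Red kept so more efflux inhibition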
HGIII-sPLA2 inh – Inhibits HGIII-sPLA2 liposome hydrolysis, primary screen; QFRET BODIPY PC-A2 liposome hydrolysis, fluorescence; inhibition, % at 12.2 µM; actives 0.56% (n = 370,000); AID 743126;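 active = inhibition above mean plus 3 SD of compounds lying within the high and low control bounds, cut at about 19% in these data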
Target sequence (Q9NZ20 whole entry, looked up): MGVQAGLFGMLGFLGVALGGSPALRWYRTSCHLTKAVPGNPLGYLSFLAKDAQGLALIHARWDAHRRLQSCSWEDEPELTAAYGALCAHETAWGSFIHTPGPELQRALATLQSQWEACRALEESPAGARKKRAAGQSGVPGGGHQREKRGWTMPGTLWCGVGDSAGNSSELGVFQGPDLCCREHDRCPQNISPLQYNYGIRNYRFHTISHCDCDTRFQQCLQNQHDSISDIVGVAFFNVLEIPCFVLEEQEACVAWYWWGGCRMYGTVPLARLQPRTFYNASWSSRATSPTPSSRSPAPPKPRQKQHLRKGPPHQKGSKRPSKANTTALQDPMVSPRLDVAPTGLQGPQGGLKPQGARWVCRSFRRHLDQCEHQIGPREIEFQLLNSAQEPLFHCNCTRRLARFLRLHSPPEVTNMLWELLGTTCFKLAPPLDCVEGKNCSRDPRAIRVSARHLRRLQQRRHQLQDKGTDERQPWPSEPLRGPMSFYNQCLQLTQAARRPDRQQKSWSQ
Yeast cmpd fluor – counter-screen for efflux pump inhibitors: compound fluorescence; S. cerevisiae AD/pABC3, flow cytometry; actives 4% (n = 1,700); AID 588517; shares compounds with Efflux pump mplx; fluorescence ratio to DMSO, % at 10 µM;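 active = fluorescence ratio to DMSO above its plate's cutoff, the plate mean ratio plus 5 SD, cut at about 210% in these data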;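 note: unstained yeast with no Nile Red so the signal is compound autofluorescence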
CaMdr1 efflux inh – Candida Mdr1 efflux pump inhibition; shares compounds with Efflux pump mplx; actives 1% (n = 1,700); inhibition, % at 10 µM; AID 588518; S. cerevisiae AD/CaMDR1, Nile Red efflux, flow cytometry; in the data active = inhibition above about 26%;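 note: higher means more Nile Red retained so more efflux inhibition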
Cdr2 pump inh – blocks the Candida albicans Cdr2 efflux pump in yeast | actives 4% (n = 1,700) | shares compounds with Efflux pump mplx | AID 588520 | S. cerevisiae AD/CaCDR2, Nile Red retention, flow cytometry | Nile Red retention ratio vs DMSO, % at 10 µM; in the data active = Nile Red retention ratio vs DMSO above about 190%;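 note: higher ratio means more blocking of Cdr2 efflux of the dye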
CaCdr1 efflux inh – inhibitors of Candida albicans Cdr1 efflux pump. AID 588522. actives 1% (n = 1,700). shares compounds with Efflux pump mplx. S. cerevisiae AD/CaCDR1, Nile Red efflux, flow cytometry. inhibition, % at 10 µM;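 active = inhibition above the screen-wide mean plus twice its standard deviation, cut at about 32% in these data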
A number is an active result; n = inactive; x = no result given. Compounds with a hit are over-represented: about 2.2% of the library has one in this group of screens.

SMILES	Mot1-301 SUMO	SKN-1 inh	Efflux pump mplx	HGIII-sPLA2 inh	Yeast cmpd fluor	CaMdr1 efflux inh	Cdr2 pump inh	CaCdr1 efflux inh
CN1CCN(CCn2c(=S)[nH]c3ccccc3c2=O)CC1	n	n	n	n	x	x	x	x
CCOC(=O)Cc1csc(SCC(=O)Nc2oc(C)c3c(C)n[nH]c(=O)c23)n1	n	n	n	n	x	x	x	x
CCN1CCCC1CNC(=O)C(=O)NC(C)c1ccccc1 (configuration not stated)	n	n	n	n	x	x	x	x
O=C(COc1ccc2c(-c3ccccc3)cc(=O)oc2c1)NCC1CCC(C(=O)O)CC1 (configuration not stated)	n	n	n	n	x	x	x	x
COc1cc(SC)ccc1C(=O)Nc1nccs1	n	44	1.0	n	n	n	n	n
O=c1[nH]c(C2CCN(S(=O)(=O)c3ccc4c(c3)OCCO4)CC2)nc2c1nnn2Cc1cccc(F)c1	n	n	3.2	n	n	n	n	n
O=C(CSc1nc2nc3c(cc2c(=O)n1-c1ccccc1)CCCC3)Nc1cccc2ccccc12	n	n	1.1	n	n	n	n	n
NS(=O)(=O)c1ccc(CCNC(=O)c2cc(-c3ccccc3)nc3ccccc23)cc1	n	n	21	n	n	n	n	n
Cc1cc2nc3ccc(N(C)C)cc3nc2cc1N	n	n	1.6	n	n	n	n	n
CCCCOc1ccc(C(=O)N/C(=C\c2ccc([N+](=O)[O-])cc2)C(=O)OCc2ccco2)cc1	n	n	0.4	n	n	n	n	n
CCOC(=O)c1c(C)c(C)n(Cc2cccc(OC)c2OC)c1C	n	n	14	n	n	n	n	n
O=C(CNC(=O)C(c1ccccc1)c1ccccc1)OCC(=O)c1cccs1	n	n	n	n	x	x	x	x
COc1ccccc1C(=O)Nc1ccc(C2=NNC(=O)CC2C)cc1 (configuration not stated)	n	n	1.0	n	n	n	n	n
CCOc1ccc(C(=O)Nc2nnc(C(C)C)s2)cc1OCC	n	n	n	n	x	x	x	x
CC1CCCCC12NC(=O)N(CC(=O)NC1CCCc3ccccc31)C2=O (configuration not stated)	n	n	0.9	n	n	n	n	n
Oc1ccc(Cl)cc1C=Nc1ccccc1Br	n	n	n	n	x	x	x	x
Cc1ccc(/C=C\c2nccc3c2[nH]c2ccccc23)cc1	n	n	1.2	n	n	n	n	n
CC1(NC(=O)c2ccccc2)CCN(CCCc2ccccc2)C1=O (configuration not stated)	n	n	n	n	x	x	x	x
CCCCN1C(=S)NC[C@@H]1Cc1cccc2ccccc12	n	n	n	n	n	n	n	n
CCc1ccc(N/C(SC)=C(/C#N)C(N)=O)cc1	n	n	n	x	x	x	x	x
Cc1noc(C)c1COc1ccccc1C(=O)N1CCN(c2cccc(C(F)(F)F)c2)CC1	n	n	1.1	n	n	n	n	n
Cc1ccc(Cn2cc(CN(C)C3CN(Cc4cn(Cc5ccc(C)cc5)nn4)S(=O)(=O)C3)nn2)cc1 (configuration not stated)	x	n	x	n	x	x	x	x
O=C(OCC(=O)c1ccccc1Cl)c1cnccn1	n	n	14	n	n	n	n	n
COC(=O)[C@]12CCCCC=C1N(Cc1ccc(OC)cc1)C(=O)[C@@H]2CC(=O)NCC1CCCCC1	x	x	x	n	x	x	x	x
Cc1ccc([C@@H]2CC=C(C(=O)O)[C@H](c3ccc(Cl)cc3)N2S(=O)(=O)c2ccc(C)cc2)cc1	n	n	n	n	x	x	x	x
SMILES	Mot1-301 SUMO	SKN-1 inh	Efflux pump mplx	HGIII-sPLA2 inh	Yeast cmpd fluor	CaMdr1 efflux inh	Cdr2 pump inh	CaCdr1 efflux inh
CC(=O)Nc1ccc(S(=O)(=O)N2CCN=C2SCc2ccc(F)cc2)cc1	n	n	1.4	n	n	n	n	n
COc1ccc(C(c2c(NC(=O)c3ccco3)sc(C)c2C)N2CCOCC2)cc1 (configuration not stated)	x	n	x	n	x	x	x	x
COc1cc2c(cc1OC)C(c1ccc(N(C)C)cc1)CC(=O)N2 (configuration not stated)	n	n	n	n	x	x	x	x
Cc1ccc(Nc2nc(Oc3ccc(OCc4ccccc4)nn3)nc(N3CCOCC3)n2)cc1	n	n	0.7	n	n	n	n	n
COc1cc(C=C2NC(=O)NC2=O)ccc1O	x	n	x	n	x	x	x	x
C[C@H]1CN([C@@H](C)CO)C(=O)c2cc(NC(=O)Nc3cccc4ccccc34)ccc2O[C@@H]1CN(C)Cc1ccc(-c2ccccc2)cc1	n	n	1.8	n	n	n	188	n
CCCCN1C(N)=NC[C@H]1Cc1ccc(O)cc1	n	n	n	n	n	n	n	n
CCN1CCN(Cc2c(O)ccc3c2O/C(=C\C=C\c2ccccc2OC)C3=O)CC1	n	n	24	n	n	n	n	n
NC1=NC[C@@H](Cc2ccc(O)cc2)N1CCc1cccc(F)c1	n	n	n	n	n	n	n	n
O=C(/C=C/c1ccccc1Cl)NCCc1ccccc1	n	n	3.3	x	n	n	n	n
CCn1c(-c2ccc(Cl)cc2)n[nH]c1=S	n	n	n	n	x	x	x	x
O=C(CN1CCN(CCOCCO)CC1)N1c2ccccc2Sc2ccc(Cl)cc21	n	n	1.4	x	n	n	n	n
CCN(CC)C(=O)CSc1nnc(SC(C)C(=O)NC2CC2)s1 (configuration not stated)	n	n	n	n	x	x	x	x
COc1ccc(CN(C)C(=O)c2oc3ccccc3c2CSC)cc1F	n	n	n	n	x	x	x	x
CC(C)(C)C(=O)CSc1ncccn1	n	n	0.6	n	n	n	n	n
Cc1ccccc1Nc1nnc(-c2ccc(C(=O)NCCO)cc2)c2ccccc12	n	n	1.0	n	n	n	n	n
CCSc1cc(N2CCCC2)nc(-c2ccc(Cl)cc2)n1	n	n	n	n	n	n	n	n
COc1ccc(CC(=O)N2CCN(C(=O)Cc3ccc(OC)cc3)CC2)cc1	n	n	n	n	x	x	x	x
COc1ccc(C(=O)OCC(=O)Nc2cc(S(=O)(=O)N3CCOCC3)ccc2N2CCCC2)cc1	n	n	n	n	x	x	x	x
N#C/C(=C/c1ccc(CNC(=O)C(=O)Nc2cc(Cl)cc(Cl)c2)o1)C(=O)NCc1cccnc1	n	n	8.2	n	n	n	n	n
COc1cc(CN2CCCC(C(=O)c3ccccc3SC)C2)cc(OC)c1 (configuration not stated)	n	n	n	n	x	x	x	x
CC1(C)C2CCC1(CS(=O)(=O)N1CCOCC1)C(=O)C2 (configuration not stated)	n	n	1.4	n	n	n	n	n
CC(C)CC(=O)Nc1c(C(=O)N2CCN(Cc3ccccc3)CC2)oc2ccccc12	n	n	n	n	x	x	x	x
Cc1ccc(CNC(=O)C(=O)NCC2OCCN2S(=O)(=O)c2ccc(Br)cc2)cc1 (configuration not stated)	n	n	n	n	n	n	n	n
O=C1C(=Cc2ccco2)C(=O)c2ccccc21	n	n	n	n	x	x	x	x

Screens (PubChem BioAssay)
